Where a chain is given by its changes, count along the chain named.
Key:
Assay in all cases: yeast three-hybrid, YBZ-1, SC-Leu-His + 0.5 mM 3-AT, 4 days
Settings in all cases: tags: N-Gal4 AD-HA kept; label: inside an RPR1-promoter hybrid RNA with tandem MS2 sites; ssRNA
[1] = molecular target: PUM1 PUF domain R5-KNG (Homo sapiens, UniProt Q14671 828-1176, C1007K;R1008N;Q1011G)
Outline: (§1)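 The interaction score is the log change in variant frequency from input to selection. Scores were computed in log2 with a pseudocount of 1 for absent variants, using Illumina sequencing of PCR-amplified repeat regions. The input came from four days on SC-Leu and the selection from four days on SC-Leu-His + 0.5 mM 3-AT. The cells were strain YBZ-1 (LexA–MS2 coat fusion, HIS3 reporter) co-expressing Pumilio-1 PUF domain libraries and matching RNA elements from a centromeric plasmid.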

[2] = molecular target: PUM1 PUF domain R5-NDI (Homo sapiens, UniProt Q14671 828-1176, C1007N;R1008D;Q1011I)
Outline: as §1

[3] = molecular target: PUM1 PUF domain R5-KYF (Homo sapiens, UniProt Q14671 828-1176, C1007K;R1008Y;Q1011F)
Outline: as §1

[4] = molecular target: PUM1 PUF domain R5-SNR (Homo sapiens, UniProt Q14671 828-1176, C1007S;R1008N;Q1011R)
Outline: as §1

[5] = molecular target: PUM1 PUF domain R5-DQR (Homo sapiens, UniProt Q14671 828-1176, C1007D;R1008Q;Q1011R)
Outline: as §1

[6] = molecular target: T1, PUM1 PUF domain R6-VFT (Homo sapiens, UniProt Q14671 828-1176, N1043V;Y1044F;Q1047T)
T1 sequence: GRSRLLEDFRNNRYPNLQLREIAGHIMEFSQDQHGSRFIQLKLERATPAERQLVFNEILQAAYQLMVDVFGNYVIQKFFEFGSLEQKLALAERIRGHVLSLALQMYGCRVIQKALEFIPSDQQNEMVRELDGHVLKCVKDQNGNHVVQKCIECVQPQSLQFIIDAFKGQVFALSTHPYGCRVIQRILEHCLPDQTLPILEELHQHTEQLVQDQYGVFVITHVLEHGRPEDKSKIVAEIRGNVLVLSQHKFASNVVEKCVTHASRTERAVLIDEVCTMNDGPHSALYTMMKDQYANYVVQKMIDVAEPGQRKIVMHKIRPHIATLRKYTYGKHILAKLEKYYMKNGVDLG
Outline: as §1

[7] = molecular target: T2, PUM1 PUF domain R6-TYE (Homo sapiens, UniProt Q14671 828-1176, N1043T;Q1047E)
T2 sequence: T1 sequence with V216T, F217Y, T220E
Outline: as §1

[8] = molecular target: T3, PUM1 PUF domain R6-TWL (Homo sapiens, UniProt Q14671 828-1176, N1043T;Y1044W;Q1047L)
T3 sequence: T1 sequence with V216T, F217W, T220L
Outline: as §1

[9] = molecular target: PUM1 PUF domain R7-KWH (Homo sapiens, UniProt Q14671 828-1176, S1079K;N1080W;E1083H)
Outline: as §1

[10] = molecular target: PUM1 PUF domain R4-EFG (Homo sapiens, UniProt Q14671 828-1176, N971E;H972F;Q975G)
Outline: as §1

[11] = molecular target: PUM1 PUF domain R1-GRS (Homo sapiens, UniProt Q14671 828-1176, S863G;Q867S)
Outline: as §1

[12] = molecular target: PUM1 PUF domain R3-SRG (Homo sapiens, UniProt Q14671 828-1176, C935S;Q939G)
Outline: as §1

[13] = molecular target: PUM1 PUF domain R3-LCR (Homo sapiens, UniProt Q14671 828-1176, C935L;R936C;Q939R)
Outline: as §1

[14] = molecular target: PUM1 PUF domain R3-ARC (Homo sapiens, UniProt Q14671 828-1176, C935A;Q939C)
Outline: as §1

[15] = molecular target: PUM1 PUF domain R8-QWN (Homo sapiens, UniProt Q14671 828-1176, N1122Q;Y1123W;Q1126N)
Outline: as §1

[16] = molecular target: PUM1 PUF domain R3-RIK (Homo sapiens, UniProt Q14671 828-1176, C935R;R936I;Q939K)
Outline: as §1

[17] = molecular target: PUM1 PUF domain R3-RQL (Homo sapiens, UniProt Q14671 828-1176, C935R;R936Q;Q939L)
Outline: as §1

[18] = molecular target: PUM1 PUF domain R5-KQG (Homo sapiens, UniProt Q14671 828-1176, C1007K;R1008Q;Q1011G)
Outline: as §1

[19] = molecular target: PUM1 PUF domain R5-TQG (Homo sapiens, UniProt Q14671 828-1176, C1007T;R1008Q;Q1011G)
Outline: as §1

[20] = molecular target: PUM1 PUF domain R8-LWK (Homo sapiens, UniProt Q14671 828-1176, N1122L;Y1123W;Q1126K)
Outline: as §1

Sequence: GGCUAGAACUAGUGGAUCCCCCGGCGCCCGGCGGCUCGAGCCCGGGUAAGUGUUAAUAGUCUGCAUGCCGCCGGGCGCCAUGCCUGCAGGUCGACUCUAGAAAACAUG
- binding signal [1]: 4.33 log2 enrichment (interaction score)
- binding signal [2]: 3.04 log2 enrichment (interaction score)
- binding signal [3]: 3.92 log2 enrichment (interaction score)
- binding signal [4]: 4.01 log2 enrichment (interaction score)
- binding signal [5]: 1.66 log2 enrichment (interaction score)

Sequence: GGCUAGAACUAGUGGAUCCCCCGGCGCCCGGCGGCUCGAGCCCGGGUAAGUGAAAAUAGUCUGCAUGCCGCCGGGCGCCAUGCCUGCAGGUCGACUCUAGAAAACAUG
- binding signal [6]: 6.61 log2 enrichment (interaction score)
- binding signal [7]: 3.51 log2 enrichment (interaction score)
- binding signal [8]: 5.21 log2 enrichment (interaction score)

Sequence: GGCUAGAACUAGUGGAUCCCCCGGCGCCCGGCGGCUCGAGCCCGGGUAAGUAUAAAUAGUCUGCAUGCCGCCGGGCGCCAUGCCUGCAGGUCGACUCUAGAAAACAUG
- binding signal [9]: 2.68 log2 enrichment (interaction score)

Sequence: GGCUAGAACUAGUGGAUCCCCCGGCGCCCGGCGGCUCGAGCCCGGGUAAGUGUAUAUAGUCUGCAUGCCGCCGGGCGCCAUGCCUGCAGGUCGACUCUAGAAAACAUG
- binding signal [10]: 1.18 log2 enrichment (interaction score)

Sequence: GGCUAGAACUAGUGGAUCCCCCGGCGCCCGGCGGCUCGAGCCCGGGUAAGUGUAAAUCGUCUGCAUGCCGCCGGGCGCCAUGCCUGCAGGUCGACUCUAGAAAACAUG
- binding signal [11]: 2.75 log2 enrichment (interaction score)

Sequence: GGCUAGAACUAGUGGAUCCCCCGGCGCCCGGCGGCUCGAGCCCGGGUAAGUGUAAGUAGUCUGCAUGCCGCCGGGCGCCAUGCCUGCAGGUCGACUCUAGAAAACAUG
- binding signal [12]: 2.65 log2 enrichment (interaction score)
- binding signal [13]: 3.54 log2 enrichment (interaction score)
- binding signal [14]: 0.43 log2 enrichment (interaction score)

Sequence: GGCUAGAACUAGUGGAUCCCCCGGCGCCCGGCGGCUCGAGCCCGGGUAAGCGUAAAUAGUCUGCAUGCCGCCGGGCGCCAUGCCUGCAGGUCGACUCUAGAAAACAUG
- binding signal [15]: 3.25 log2 enrichment (interaction score)

Sequence: GGCUAGAACUAGUGGAUCCCCCGGCGCCCGGCGGCUCGAGCCCGGGUAAGUGUAAUUAGUCUGCAUGCCGCCGGGCGCCAUGCCUGCAGGUCGACUCUAGAAAACAUG
- binding signal [16]: 2.73 log2 enrichment (interaction score)
- binding signal [17]: 3.54 log2 enrichment (interaction score)
- binding signal [13]: 1.28 log2 enrichment (interaction score)
- binding signal [14]: 1.82 log2 enrichment (interaction score)

Sequence: GGCUAGAACUAGUGGAUCCCCCGGCGCCCGGCGGCUCGAGCCCGGGUAAGUGUCAAUAGUCUGCAUGCCGCCGGGCGCCAUGCCUGCAGGUCGACUCUAGAAAACAUG
- binding signal [1]: 2.59 log2 enrichment (interaction score)
- binding signal [18]: 3.41 log2 enrichment (interaction score)
- binding signal [4]: 6.17 log2 enrichment (interaction score)
- binding signal [5]: 3.91 log2 enrichment (interaction score)

Sequence: GGCUAGAACUAGUGGAUCCCCCGGCGCCCGGCGGCUCGAGCCCGGGUAAGUGUGAAUAGUCUGCAUGCCGCCGGGCGCCAUGCCUGCAGGUCGACUCUAGAAAACAUG
- binding signal [19]: 2.63 log2 enrichment (interaction score)

Sequence: GGCUAGAACUAGUGGAUCCCCCGGCGCCCGGCGGCUCGAGCCCGGGUAAGUGUAAAUAGUCUGCAUGCCGCCGGGCGCCAUGCCUGCAGGUCGACUCUAGAAAACAUG
- binding signal [12]: 4.45 log2 enrichment (interaction score)
- binding signal [6]: 2.21 log2 enrichment (interaction score)
- binding signal [19]: 0.76 log2 enrichment (interaction score)
- binding signal [10]: 3.99 log2 enrichment (interaction score)
- binding signal [20]: 4.16 log2 enrichment (interaction score)
- binding signal [8]: 0.99 log2 enrichment (interaction score)
- binding signal [14]: 3.8 log2 enrichment (interaction score)

Sequence: GGCUAGAACUAGUGGAUCCCCCGGCGCCCGGCGGCUCGAGCCCGGGUAAGUCUAAAUAGUCUGCAUGCCGCCGGGCGCCAUGCCUGCAGGUCGACUCUAGAAAACAUG
- binding signal [9]: 5.07 log2 enrichment (interaction score)

Source: publication PMC8384837, “Expanding the binding specificity for RNA recognition by a PUF domain”
